The text below walks through data of PubChem BioAssay AID2685 (National Center for Advancing Translational Sciences (NCATS), 2010).

The whole screen tested about 320,000 compounds, of which about 2,100 (0.66%) were called active. Roughly 53% stayed inconclusive and do not appear here. Calls come from the whole dose curve; as a rule, active = well fitted inhibition curve with a large enough effect in the signal ratio, with a control signal flat (not every such curve was filed as active); inconclusive = small, poorly fitted or top-dose-only effect, or effect the other way, or a change in a side signal; inactive = flat fitted curve, though single readings scatter; the % refers to the signal ratio. Shown is part of a subset that was picked to be rich in actives.
Potency is the fitted concentration of half-maximal effect.

The experiment is described as follows: qHTS Assay for Lipid Storage Modulators in Drosophila S3 Cells.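 For cell number change: cells counted by Cell Tracker Red CMTPX staining in the red channel.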 For lipid storage change, negative = inhibition: % is set by controls: 0 for no effect and ±100 for the full control effect. The following applies: BODIPY lipid droplet fluorescence, 18-24 h, cells fed with added oleic acid; cell number change: measured here: cell count max response; series mostly up to 46.1 µM. Summed up:
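Drosophila S3 cells got compounds at several concentrations plus oleic acid (400 uM solution). Laser-scanning cytometry with 488 nm excitation read lipid droplets at 500-530 nm and cells at 575-640 nm. Percent activity was relative to 20 uM Triacsin C.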
Take `CCOc1cc(/C=C/C(=O)O)ccc1OCc1ccccc1`: the Potency entry was “inactive” and the cell number change was 8.37%.
For `COc1ccc(-c2[nH]ncc2/C=N/NC(=O)c2ccc(Br)cc2)c(OC)c1`, the Potency entry is “inactive” and the cell number change is 3.28%.
Take `Cc1ccc(NC(=O)CCc2c(C)[nH]c(=O)c(C#N)c2C)cc1`: the Potency entry was “inactive” and the cell number change was 16.2%.
Take `O=c1cc(CN2CCOCC2)c2cc(Cl)c(O)cc2o1`: the Potency entry is “inactive” and the cell number change amounted to -11.3%.
On to `CN(c1ccccc1)S(=O)(=O)c1ccc(C(=O)NCc2ccccc2F)cc1`, for which the Potency is 13 µM (active) and the cell number change was determined as -21.4%.
On to `O=[N+]([O-])c1ccc(N2CCOCC2)cc1NCCCO`, for which the Potency entry was “inactive” and the cell number change stood at 7.85%.
As to `COCCNC(=O)c1c(N)n(/N=C/c2ccc(F)cc2)c2nc3ccccc3nc12`, the Potency result was “inactive” and the cell number change came out at 21.5%.
Regarding `O=C(CC1C(=O)NCCN1Cc1ccc(-c2ccccc2)cc1)NCCOc1cccnc1` (stereo unspecified), the Potency entry is “inactive” and the cell number change was -0.0435%.
On to `Cc1ccccc1NS(=O)(=O)c1ccc(NS(=O)(=O)c2cccs2)cc1`, for which the Potency entry is “inactive” and the cell number change was 22.7%.
For `CCc1ccc(S(=O)(=O)N(C(=O)c2ccncc2)c2ccc(OC(=O)c3ccncc3)cc2)cc1`, the Potency is 18.4 µM (active) and the cell number change is -8%.
`COc1ccc(S(=O)(=O)Nc2ccccc2N2CCOCC2)cc1[N+](=O)[O-]`: the Potency result was “inactive” and the cell number change was 0.857%.
In the case of `CCOC(=O)/C(N=O)=C(\O)C1CCN(C(=O)OCC)CC1`, the Potency entry is “inactive” and the cell number change turned out to be 1.9%.
As to `Cc1cc(=O)oc2cc(OCc3ccc(C(=O)OCC(=O)N(C)C4CCS(=O)(=O)C4)cc3)ccc12` (stereo unspecified), the Potency entry is “inactive” and the cell number change came out at -7.42%.
Turning to `Cn1cncc1C#Cc1ccc2cc(CCO)oc(=O)c2c1`, the Potency was 1.3 µM (active) and the cell number change is 17.2%.
Consider `COc1ccc(-c2cc(C(=O)N3CC4(C)CC3CC(C)(C)C4)no2)cc1OC` (stereo unspecified), for which the Potency entry is “inactive” and the cell number change is -3.22%.
Turning to `O=C(c1ccc(CS(=O)c2cccc(Cl)c2)o1)N1CCCCCC1` (stereo unspecified), the Potency result is “inactive” and the cell number change was -0.885%.
Take `O=C(c1ccc(CS(=O)c2cccc(Cl)c2)o1)N1CCOCC1` (stereo unspecified): the Potency entry is “inactive” and the cell number change is -42.8%.
As to `Cc1[nH]n(-c2ccccc2)c(=O)c1C(=O)c1ccc(Cl)cc1`, the Potency result is “inactive” and the cell number change is -16%.
The matching figures for `NC(=O)Cn1cc(C(=O)C(=O)N2CCOCC2)c2ccccc21`: “inactive” and -8.62%.
In the case of `C=CCn1c(C)cc(C(=O)COC(=O)c2ccc(N)c([N+](=O)[O-])c2)c1C`, the Potency result was “inactive” and the cell number change is 5.39%.
For the compound `COc1ccc(C(CCN(Cc2ccc(OC)c(OC)c2)C(C)=O)C(C)C)cc1` (stereo unspecified), the Potency was 0.82 µM (active) and the cell number change was -13.5%.
Regarding `COc1ccc(N2C(=O)CC(Sc3nc(C)cc(C)n3)C2=O)cc1OC` (stereo unspecified), the Potency entry is “inactive” and the cell number change came out at 22%.
For the compound `Cc1cc(=O)n2[nH]nnc2n1`, the Potency result is “inactive” and the cell number change is -0.264%.
As to `COC(=O)c1ccc(-c2nc(O)c(C)s2)cc1`, the Potency entry is “inactive”.
In the case of `COc1ccccc1NC(=O)N1CCCC1C(=O)NCc1ccccc1` (stereo unspecified), the Potency result was “inactive” and the cell number change was -7.89%.
For `Cc1ccc(C(=O)Nc2onc(C)c2C#N)cc1`, the Potency result was “inactive”.
Take `CCOC(=O)c1ccc(NC(=O)CCc2nc(-c3ccc(C)cc3)no2)cc1`: the Potency entry is “inactive”.
As for `CCN(CC)CCCNc1oc(-c2ccc(OC)c(OC)c2)nc1C#N`, the Potency entry was “inactive” and the cell number change is 24.5%.
In the case of `CCN(C(=O)COC(=O)/C(=C/c1ccccc1)n1nnnc1C)C1CCCCC1`, the Potency is 7.31 µM (active) and the cell number change is -1.15%.
In the case of `CSCCC(NC(=O)c1ccc(Cl)cc1Cl)C(=O)N(C)Cc1nc2ccccc2c(=O)[nH]1` (stereo unspecified), the lipid storage change, negative = inhibition was 1.6% [at 0.0737 µM] (inactive).
In the case of `O=C(Nc1ccc(F)cc1)N1CCN(c2nc3ccccc3s2)CC1`, the Potency is 4.11 µM (active).
`Cc1cccc(NC(=O)CSc2nnc(CNC(=O)c3ccco3)o2)c1`: the Potency result is “inactive” and the cell number change came to -11.3%.
`C=CCn1c(=O)c2c(nc(-n3nc(C)cc3C)n2C)n(C)c1=O`: the Potency result was “inactive”.
As to `O=C(CSc1ccc2nnc(-c3cccnc3)n2n1)Nc1ccccc1`, the Potency was 0.411 µM (active) and the cell number change stood at 8.38%.
For the compound `COc1ccccc1CNC(=O)C(=O)NCCC1CCCCN1S(=O)(=O)c1ccc(C)cc1` (stereo unspecified), the Potency entry was “inactive” and the cell number change worked out at 18.8%.
Regarding `CCOC(=O)C1CCCN(S(=O)(=O)c2ccc(Br)s2)C1` (stereo unspecified), the Potency result was “inactive” and the cell number change was -14.8%.
Regarding `Cc1cc(OCC(O)CNC(C)(C)C)ccc1Cl` (stereo unspecified), the Potency result is “inactive” and the cell number change was 3.23%.
For `N#C/C(C(=O)Oc1ccccc1)=C1\C=Cc2ccccc2N1`, the Potency entry was “inactive” and the cell number change is -1.92%.
Consider `COc1ccc(-c2onc3ccc(Cl)cc23)cc1`, for which the Potency entry was “inactive”.
`O=C(COC(=O)c1ccccc1Nc1ccccc1)NCc1ccccc1Cl`: the Potency entry was “inactive” and the cell number change was -4.27%.
With `O=C(NC(Nc1nc2ccc([N+](=O)[O-])cc2s1)(C(F)(F)F)C(F)(F)F)c1cccnc1`, the Potency result was “inactive” and the cell number change is -11%.
Turning to `COCCNC(=O)CSc1nc2ccccc2c(=O)n1CCC(=O)NCCc1ccc(OC)c(OC)c1`, the Potency entry is “inactive” and the cell number change came to -7%.
As for `CN(C)C(=O)c1cc(C(=O)c2ccccc2Br)c[nH]1`, the Potency result was “inactive” and the cell number change was 10.8%.
As to `Cc1ccc(S(=O)(=O)CCN2CCN(c3ccccn3)CC2)cc1`, the Potency entry is “inactive” and the cell number change was 3.2%.
`CC(C)CN(CC(C)C)S(=O)(=O)N1CCC(C(=O)NCc2ccco2)CC1`: the Potency result is “inactive” and the cell number change is -10.2%.
On to `Cc1ccccc1C(=O)NC1CCN(CC(=O)NCc2ccccc2)CC1`, for which the Potency entry was “inactive” and the cell number change was 13.5%.
As to `O=C(COC(=O)Cn1cnc2ccccc21)NCc1ccc(F)cc1`, the Potency result is “inactive” and the cell number change was 21.3%.
Regarding `CCOc1ccc(S(=O)(=O)NC2CCCC2)cc1`, the Potency result was “inactive” and the cell number change amounted to 13.5%.
`O=[N+]([O-])c1cc([N+](=O)[O-])c2cc3ccccc3nc2c1`: the Potency is 3.26 µM (active) and the cell number change is -20.7%.
For the compound `CCCc1nnc(NC(=O)CCS(=O)(=O)c2ccccc2)s1`, the Potency was 1.46 µM (active) and the cell number change was 3.42%.
Take `CS(=O)(=O)Nc1ccc(C(=O)NC2CCCC2)cc1`: the Potency was 2.91 µM (active) and the cell number change is -0.712%.
As to `Cc1ccc(/C=C/S(=O)(=O)NCC(=O)OCC(=O)N2CC(=O)Nc3ccccc32)cc1`, the Potency entry was “inactive” and the cell number change was 5.37%.
Regarding `CCOc1ccc(N(CC(=O)NC2CCCC2)S(=O)(=O)c2ccccc2)cc1`, the Potency was 2.59 µM (active) and the cell number change is -7.14%.
For `CN(C(=O)/C=C/c1ccc([N+](=O)[O-])s1)c1ccccc1`, the Potency entry is “inactive” and the cell number change was 5.5%.
For the compound `O=C1CC(C(=O)Nc2ccc(C(=O)O)cc2)C(c2ccccc2)O1` (stereo unspecified), the Potency result is “inactive” and the cell number change was -9.22%.
Take `CSC(=NC1CCCCC1)NS(=O)(=O)c1ccccc1`: the Potency result was “inactive”.
As to `Cc1ccc(S(=O)(=O)C2(C(=O)N3CCN(c4cc(C)ccc4C)CC3)CC2)cc1`, the Potency entry is “inactive”.
`Cc1cc(NC(=O)CSc2ncnc3sc(C)c(C)c23)no1`: the Potency result is “inactive”.
Regarding `O=[N+]([O-])c1ccc(-c2ccc(/C=N/Nc3nc(N4CCCC4)nc(N4CCCC4)n3)o2)cc1`, the Potency result is “inactive” and the cell number change came to -13%.
Take `COc1c2ccc(C(=O)NCCCCc3ccccc3)cc2nn1C`: the Potency entry was “inactive” and the cell number change is -13.1%.
In the case of `COc1ccc2[nH]cc(CCNC(=O)CCC3CCCCC3)c2c1`, the Potency was 16.4 µM (active) and the cell number change was -11.7%.
With `COc1cccc(-c2cc(C(=O)NCC3CCCO3)c3cc(Br)cc(C)c3n2)c1` (stereo unspecified), the Potency result was “inactive” and the cell number change was -7.43%.
As to `CCc1ccc(NS(=O)(=O)c2cccs2)cc1`, the Potency result was “inactive”.
Consider `CC(C)(C)c1ccc(/C=C/C(=O)N2CCOCC2)cc1`, for which the Potency entry was “inactive” and the cell number change is -2.69%.
With `NC(=O)C1CCN(C(=O)CSc2nc3ccccc3o2)CC1`, the Potency result was “inactive”.
The same measure, in the same setting: then `Cc1csc(NC(=O)CCS(=O)(=O)c2ccc(Br)cc2)n1`, with “inactive”.
For the compound `Nc1ncc(S(=O)(=O)c2ccc(Cl)cc2)c(N)n1`, the Potency entry was “inactive” and the cell number change amounted to 19.4%.
On to `S=C(NCCc1ccccc1)NN=C1CCCCCC1`, for which the Potency entry is “inactive” and the cell number change came to -23.7%.
`COc1cccc(NC(=O)[C@@H]2CCCN2C(=O)[C@@H]2Cc3ccccc3CN2C(=O)OC(C)(C)C)c1`: the Potency result was “inactive” and the cell number change came to -9.43%.
On to `CCOc1ccc(/C=C/c2nc(C#N)c(NCCCN(C)C)o2)cc1`, for which the Potency result is “inactive” and the cell number change was -6.82%.
As for `CC(=O)Nc1ccc(/C=C(\C#N)C(=O)NC2CCCCC2)cc1`, the Potency was 20.6 µM (active) and the cell number change is 6.15%.
Regarding `O=C(Nc1cccc(NC(=O)c2cccc(F)c2)n1)c1cccc(F)c1`, the Potency is 6.51 µM (active).
For `COc1ccccc1N1CCN(C(c2cccs2)c2nnnn2C2CCCC2)CC1` (stereo unspecified), the Potency entry is “inactive” and the cell number change amounted to -7.64%.
With `CCOc1ccc(C(=O)OCC(=O)N2CC(C)OC(C)C2)cc1OCC` (stereo unspecified), the Potency entry was “inactive” and the cell number change was found to be -6.35%.
Turning to `O=C(CCS(=O)(=O)c1ccc(F)cc1)Nc1nc(-c2ccncc2)cs1`, the Potency entry was “inactive” and the cell number change is -16.7%.
On to `Cc1c(C)c2ccc(OC(C)C(=O)N3CC[C@@]4(O)CCCC[C@H]4C3)c(C)c2oc1=O` (stereo partly specified), for which the Potency was 5.8 µM (active) and the cell number change is -28.5%.
For `O=C(NC1CCCC1)C1CCC(=O)N1C1CCCCC1` (stereo unspecified) the same measures were “inactive” and 1.84%.
Consider `COc1ccccc1N1CCN(C(=O)c2c(C)cc(=O)oc2C)CC1`, for which the Potency result was “inactive” and the cell number change was -3.57%.
For `CCOC(=O)Cc1csc(NC(=O)c2ccc(F)cc2)n1`, the Potency entry is “inactive” and the cell number change was 5.42%.
As to `COc1ccc(-c2nnc(-c3ccc(Br)o3)o2)cc1OC`, the Potency result is “inactive” and the cell number change is 2.37%.
`Cn1c(COc2ccc(Cl)cc2)nnc1SCC(=O)NC1CCCC1`: the Potency is 14.6 µM (active) and the cell number change is 17.9%.
The matching figures for `CN(C)c1ccc(/C=C/C(=O)c2ccc3c(c2)OCCO3)cc1[N+](=O)[O-]`: “inactive” and 33.3%.
The matching figures for `COC(=O)NNC(=O)c1ccccc1OC`: “inactive” and -18.2%.
Regarding `Cc1ccccc1NC(=O)/C=C/c1cccs1`, the Potency entry is “inactive” and the cell number change was -15.7%.
In the case of `O=C(NCc1ccccc1F)c1ccc(S(=O)(=O)N2CCCCCC2)cc1`, the Potency was 18.4 µM (active) and the cell number change is 11.4%.
For `Cc1cc(C(=O)N(C)Cc2c(F)cccc2Cl)c2ccccc2n1`, the Potency was 5.17 µM (active) and the cell number change stood at -7.26%.
For `c1ccc(-n2nnnc2CN2CCOCC2)cc1` the same measures were “inactive” and -7%.
The matching figures for `CCOC(=O)C1CCCCN1Cc1cc(Cl)ccc1O` (stereo unspecified): “inactive” and -14.7%.
In the case of `O=C(CSc1nnc(-c2ccco2)n1-c1ccccc1)N1CCOCC1`, the Potency result was “inactive”.
Still for that read-out and setting: the same measure for `Cc1ccsc1C(=O)Nc1ccc(C(=O)O)cc1`: “inactive”.
As for `CCOC(=O)c1cnc(NCc2ccccc2)nc1C`, the Potency entry was “inactive” and the cell number change stood at -8.98%.
